# High-throughput results deposited in PubChem BioAssay by Sanford-Burnham Center for Chemical Genomics.
# An excerpt weighted towards active compounds, which were near 4% of everything screened.
# KKLEB tox = cytotoxicity in KKLEB CF airway cells, primary screen, cytotoxicity control for CF NF-kB inhibitor project, cell-based, uHTS, fluorescence assay plates; activity change (cytotoxicity), % at 5 µM; 360,000 compounds, 0.36% hits; KKLEB CF airway cells viability, ATPlite luminescence, overnight; hits give low values; cells stimulated with P. aeruginosa culture filtrate;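 active = corrected activity change at or below -50% at 5 µM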
# Peg3 promoter = Peg3 promoter-driven luciferase inhibitors, primary screen, cell-based, HeLa, luciferase luminescence | HeLa PEG-Prom luciferase reporter, overnight | inhibition, % at 20 µM | 360,000 compounds, 1.7% hits;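 active = inhibition of at least 50% at 20 µM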
# TROY signal inh = inhibitors of TROY-driven NF-kB signaling, primary screen, Q293 LMP1-TROYcd cells, NF-kB luciferase, uHTS; inhibition, % at 10 µM; 360,000 compounds, 0.98% hits; Q293 LMP1-TROYcd NF-kB luciferase reporter, 4 h;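 active = compounds whose plate-normalised and pattern-corrected inhibition of the luciferase reporter signal at the single screening dose is 50% or more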
# HIF-2a block = HIF-2a reporter inhibitors, primary screen, luminescence, 786-0 RCC cells. inhibition, % at 18.8 µM. 360,000 compounds, 0.72% hits. 786-0 RCC cells HIF-2a reporter, luciferase luminescence, overnight;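 active = inhibition of the luminescence signal of 40% or more relative to plate controls, in a single-dose primary screen at 18.75 µM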
# CF NFkB inh = inhibitors of PAF-induced NF-kB signaling, primary screen, cell-based, GFP fluorescence, uHTS. AID 588850, 2011. 360,000 compounds, 0.86% hits. KKLEB NF-kB-GFP reporter, GFP fluorescence overnight. inhibition, % at 5 µM;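 active = at least 50% inhibition at 5 µM, scaled per plate between neutral and stimulator controls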;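 also: PAF is a Pseudomonas aeruginosa culture filtrate used as stimulus; plate controls were PAF-stimulated DMSO wells for no effect and unstimulated DMSO wells for full effect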
# TWEAK-Fn14 inh = inhibitors of TWEAK-Fn14 signaling, primary screen, luciferase reporter cells, uHTS. TWEAK-stimulated Fn14 reporter cells, luciferase luminescence, 8 h. inhibition, % at 10 µM. 360,000 compounds, 2% hits; in the data active = inhibition above about 50%
# CF NFkB conf = inhibitors of PAF-induced NF-kB signaling, retest, confirmation, cell-based, GFP fluorescence, single concentration; shares compounds with CF NFkB inh; KKLEB CF airway cells, overnight; inhibition, % at 5 µM; 1,300 compounds, 64% hits; AID 602472, 2012; in the data active = inhibition above about 40%;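 also: stimulus PAF is a Pseudomonas aeruginosa filtrate and not platelet activating factor; plate controls were DMSO wells with stimulus for no effect and unstimulated DMSO wells for full effect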
# * marks the source's active call; other numbers are inactive results; nt = no result shown.
SMILES,KKLEB tox,Peg3 promoter,TROY signal inh,HIF-2a block,CF NFkB inh,TWEAK-Fn14 inh,CF NFkB conf
Cc1cc(C)cc(N2C(=O)CC(Sc3nnnn3-c3ccccc3)C2=O)c1 (configuration not stated),-17,108*,6,-11,57*,7,-1
FC(F)(F)c1cc(-c2ccco2)nc(-n2cnc3ccccc32)n1,0,11,3,-22,7,0,nt
COc1cc(O)cc2cc3c(c(O)c12)C(=O)CC(C)(O)O3 (configuration not stated),4,-66,13,-14,60*,1,52*
O=C(COC(=O)c1c2c(nc3ccccc13)CCCC2)Nc1ccc2c(c1)OCO2,-16,35,12,5,-21,32,nt
CCOC(=O)c1cccc(NS(=O)(=O)c2ccc(NC(C)=O)cc2)c1,0,10,42,16,52*,24,44*
O=S(=O)(Nc1nc2ccccc2nc1Nc1ccc2c(c1)OCO2)c1ccccc1,2,36,41,6,4,38,nt
CC1C(=O)N(Cc2cn(Cc3ccco3)nn2)CCS(=O)(=O)N1Cc1ccc(-c2ccccc2C(F)(F)F)cc1 (configuration not stated),-23,18,33,-16,66*,19,52*
C=CCNC(=O)C1CC(=O)N(c2ccc(OCC(=O)Nc3c(C)cccc3C)cc2)C1 (configuration not stated),5,11,-2,7,-9,18,nt
CC12CCC(=O)C=C1CCC1C2CCC2(C)C1CC[C@]2(O)C(=O)CO (some centres not stated),-4,1,13,11,26,-13,nt
C=C(C)COc1ccc(-c2[nH]ncc2-c2ccc(OC)cc2)c(O)c1,2,22,42,5,53*,55*,72*
CC(C)c1nc(SCC(=O)N2CCCc3ccccc32)c2c(=O)n(C)c(=O)n(C)c2n1,-8,63*,21,0,64*,40,12
Cc1ccnc(NC(=O)CCC(=O)N(CC(=O)NC(C)(C)C)Cc2ccc3c(c2)OCO3)c1,3,11,-7,7,-11,19,nt
O=C(COC(=O)c1nsc(Cl)c1Cl)NC1CCCC1,-6,17,-2,12,9,16,nt
Cc1ccc(C(=O)NNC(=O)c2ccccc2OCc2c(C)noc2C)cc1,5,10,-6,2,2,-5,nt
O=C(CCCSc1nc2ccccc2c(=O)[nH]1)c1ccccc1,1,12,13,4,1,-10,nt
CCOc1cc(/C=C/c2nc3cc(C)c(C)cc3s2)ccc1OCC(=O)N1CCOCC1,-10,-11,24,-21,-14,37,nt
CCOC(=O)[C@]12CCCC=C1N(CCC1=CCCCC1)C(=O)[C@H](CC(=O)N1CCN(C(=O)C3CC3)CC1)C2,nt,nt,nt,9,nt,nt,nt
COc1ccc(-c2cc(C(F)(F)F)nc(S(=O)(=O)CCCC(=O)Nc3cccnc3Cl)n2)cc1OC,-41,106*,37,-21,93*,94*,88*
COCCN(CC(=O)Nc1cccc(C)c1C)C(=O)C1CCN(S(=O)(=O)c2ccccc2)CC1,20,-3,-11,18,-14,3,nt
CCC(=O)c1ccc(O)c(CC=C(C)C)c1,-8,-3,42,20,57*,43,64*
O=C(Nc1ccc(Oc2ccccc2)cc1)c1ccc2sc([C@H]3C[C@H](O)[C@@H](CO)O3)nc2c1,6,-27,52*,-97,54*,95*,46*
Cc1nc([N+](=O)[O-])c(N2CCN(Cc3ccccc3)CC2)n1Cc1ccccc1,2,35,10,25,-13,-10,nt
COc1cc(C(=O)Nc2nnc(-c3sccc3C)s2)cc(OC)c1OC,-45,-1,-11,-14,54*,-8,59*
CCCCCCc1nc2nc(Cl)c(Cl)nc2[nH]1,16,-14,-14,-55,60*,14,32
Cc1ccc(C)c(-n2[nH]c3c4c(ccc3c2=O)C(=O)c2ccccc2C4=O)c1,5,40,-3,-33,-48,-36,nt
SMILES,KKLEB tox,Peg3 promoter,TROY signal inh,HIF-2a block,CF NFkB inh,TWEAK-Fn14 inh,CF NFkB conf
CC(C)(C)c1nc(NC(=O)Nc2ccccc2)sc1Br,-49,-198,23,-299,69*,61*,65*
O=C(NCc1cccnc1)c1cc(C2CCCCN2S(=O)(=O)c2ccccc2)on1 (configuration not stated),6,5,-2,5,4,-8,nt
COc1ccc(/C=C2\SC(=O)N(CCNC(=O)C3CC4C=CC3C4)C2=O)cc1 (configuration not stated),-12,-322,-75,-326,29,-17,nt
CCCCN1C(=O)C(=O)c2cc(Cl)ccc21,-8,-2,4,9,63*,4,47*
CC(Oc1ccc(Br)cc1)c1nc2c3ccccc3nc(=S)n2[nH]1 (configuration not stated),-23,13,48,23,-3,-38,nt
COc1cccc(/C=N/n2c(C3CCCCC3)n[nH]c2=S)c1,-12,18,32,7,60*,52*,77*
N#CC(C#N)=C1SC(=Nc2ccccc2)C(=Nc2ccccc2)N1c1ccccc1,-42,89*,-55,-66,67*,27,79*
Cc1cccc(NC(=O)NCCN2C(=O)C3C4C=CC(C4)C3C2=O)c1 (configuration not stated),-18,-29,3,-34,11,-8,nt
O=C1C=CC(=Nc2cccc3c2C(=O)c2ccccc2-3)O1,2,-98,-84,-140,-46,-19,nt
CC1=Nn2c(nnc2-c2ccccc2Cl)SC1,-6,-5,-8,7,-10,6,nt
COc1ccc(CNCc2cccc(OC)c2OC)cc1Br,-12,3,-14,11,-1,-7,nt
Cc1ccnc(NC(=O)CSc2cc(=O)n(C)c3ccccc23)c1,-26,70*,4,-264,88*,-4,52*
COc1ccc(OC(F)(F)F)cc1CC1(C)C(=O)Nc2cccc(Cl)c21 (configuration not stated),10,11,1,0,-12,22,nt
CC1(C)CC(=O)C(C2C3=C(CC(C)(C)CC3=O)Oc3c(Br)cc(Br)cc32)=C(O)C1 (configuration not stated),-6,39,46,-4,56*,62*,57*
COc1cccc(NC(=O)N2CCCC2C(=O)NC(C)C)c1 (configuration not stated),-12,11,-12,3,-12,3,nt
Cc1ccc(Sc2ncnc3onc(C)c23)c(C)c1,-2,0,14,-4,17,37,nt
